{
  "source": "paper PMC5540273",
  "about": "(PLoS ONE, 2017);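 note: KINOMEscan kinase panel screen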",
  "data": [
    {"system": "CDK4-cyclinD3", "details": "concentration: 1 μM,replicates: in singlicate; n = 1", "units": {"%Inh": "%"}, "values": [
      {"smiles": "O=C(Nc1cccc(C(F)(F)F)c1)c1cccc(Oc2ccc3nccn3n2)c1", "%Inh": 19},
      {"smiles": "O=c1[nH]cc(-c2ccc(O)cc2)c2sc(-c3ccncc3)cc12", "note": "[GSK1033723]", "%Inh": 0},
      {"smiles": "Cc1nnc(-c2ccc3occ(-c4ccc(S(C)=O)cc4)c3n2)o1", "note": "(stereo not drawn)", "%Inh": 0},
      {"smiles": "Cl.Cl.NC[C@H](CC1CCCCC1)NC(=O)c1ccc(-c2ccnc3[nH]ccc23)s1", "note": "[GSK1581428]", "%Inh": 23},
      {"smiles": "CCNCC(Cc1ccccc1)NC(=O)c1cc(Br)c(-c2ccnc3[nH]ccc23)s1.Cl.Cl", "note": "(stereo not drawn) [GSK1383280]", "%Inh": 6},
      {"smiles": "COc1cc2nccc(Nc3ccc(Oc4ccccc4)cc3)c2cc1OC.Cl", "note": "[GI261656]", "%Inh": 0},
      {"smiles": "O=C(NCC1CC1)c1ccc(-c2cc(C(=O)NC3CC3)ccc2F)cc1", "note": "[GW810445]", "%Inh": 0},
      {"smiles": "NC(=O)Nc1sc(-c2ccc(F)cc2)cc1C(N)=O", "note": "[GW789449]", "%Inh": 0},
      {"smiles": "C[C@@H](Oc1cc(-n2cnc3cc(-c4ccncc4)ccc32)sc1C(N)=O)c1ccccc1Cl", "note": "[GSK479719]", "%Inh": 21},
      {"smiles": "OCCn1cc(-c2cnc3nnn(Cc4ccc5ncccc5c4)c3n2)cn1", "%Inh": 0},
      {"smiles": "Cn1ccc2ncnc(Oc3ccc(NC(=O)Nc4cncc(C(F)(F)F)c4)c(Cl)c3)c21", "%Inh": 0},
      {"smiles": "COC(=O)c1cccc(NC(=O)NC2CCN(c3ccnc(NCc4ccc(F)cc4)n3)CC2)c1", "note": "[GSK1379860]", "%Inh": 0},
      {"smiles": "Cc1n[nH]c2cc(Nc3ccnc(Nc4cccc(CN5CCOCC5)c4)n3)ccc12", "note": "[GW682569]", "%Inh": 0},
      {"smiles": "FC(F)(F)c1cc(Br)cc(Nc2nccc(-c3cnn4ncccc34)n2)c1", "note": "[GW810578]", "%Inh": 52},
      {"smiles": "Cn1ccc2ncnc(Oc3ccc(NC(=O)Nc4cccc(C(F)(F)F)c4)c(F)c3)c21", "%Inh": 0},
      {"smiles": "COc1cc2ncn(-c3cc(OCC4CCCCC4)c(C(N)=O)s3)c2cc1OC", "note": "[GSK204559]", "%Inh": 0},
      {"smiles": "CN1CCN(CCNc2nc3cc(Oc4ccc(NC(=O)Nc5cc(C(F)(F)F)ccc5F)cc4)ccc3[nH]2)CC1.Cl.Cl", "note": "[GW768504]", "%Inh": 0},
      {"smiles": "CS(=O)c1ccc(-c2coc3ccc(-c4n[nH]c(=O)o4)cc23)cc1", "note": "(stereo not drawn)", "%Inh": 0},
      {"smiles": "CN(c1cccc(CNc2nc(Nc3ccc4c(c3)CC(=O)N4)ncc2C(F)(F)F)c1)S(C)(=O)=O", "%Inh": 0},
      {"smiles": "C[C@@H](Oc1cc(-n2cnc3ccc(-c4ccncc4)cc32)sc1C(N)=O)c1ccccc1Cl", "note": "[GSK483724]", "%Inh": 0},
      {"smiles": "c1ccc(Oc2ccc(Nc3ccnc4ccc(-c5ccccn5)cc34)cc2)cc1", "note": "[GW407034]", "%Inh": 12},
      {"smiles": "COc1cc(Nc2nccc(N3CCC(NC(=O)c4cccc(C#N)c4)C3)n2)cc(OC)c1OC", "note": "(stereo not drawn) [GSK1379751]", "%Inh": 0},
      {"smiles": "COC(=O)Nc1nc2cc(Oc3ccc(NC(=O)Nc4cc(C(F)(F)F)ccc4Cl)cc3)ccc2[nH]1.Cl", "note": "[GW697465]", "%Inh": 0},
      {"smiles": "C[C@@H](Oc1cc(-n2cnc3cc(-c4cnn(C)c4)ccc32)sc1C(N)=O)c1ccccc1Cl", "note": "[GSK580432]", "%Inh": 3},
      {"smiles": "O=C(Nc1ccc(Oc2ccc3nc(NC(=O)C4CC4)cn3n2)c(F)c1)c1cccn(-c2ccccc2)c1=O", "%Inh": 0},
      {"smiles": "Cn1cc(-c2cccc3c(N)c(C(N)=O)nnc23)cn1", "%Inh": 7},
      {"smiles": "Cc1ccc2c(-c3ccnc(Nc4ccc(C(F)(F)F)cc4)n3)cnn2n1", "note": "[GW819776]", "%Inh": 0},
      {"smiles": "Cl.Nc1n[nH]c2cc(-c3ccccn3)ccc12", "note": "[GSK2189892]", "%Inh": 0},
      {"smiles": "C[C@@H]1CNc2c(sc3ccc4nc(-c5ccc(O)cc5)ccc4c23)C(=O)N1", "%Inh": 0},
      {"smiles": "CC(=O)Nc1nc2cnc(Nc3cc(NC(=O)c4cccc(CC(C)(C)C#N)c4)ccc3C)nc2s1", "%Inh": 15},
      {"smiles": "CC(C)S(=O)(=O)N1CCN(Cc2ccc3c(c2)nc(NC(=O)c2ccsc2)n3C[C@H](O)c2ccccc2)CC1", "note": "[GW635815]", "%Inh": 0},
      {"smiles": "Cn1ccc2ncnc(Oc3ccc(NC(=O)Nc4ccnc(C(F)(F)F)c4)c(Cl)c3)c21", "%Inh": 0},
      {"smiles": "O=C1NCCc2[nH]c(-c3ccncc3)cc21", "%Inh": 36},
      {"smiles": "Cc1ccc(C(=O)Nc2ccc(Oc3ccc4nc(NC(=O)C5CC5)cn4c3)c(F)c2)c(=O)n1-c1ccccc1", "%Inh": 0},
      {"smiles": "Cc1ccc(Nc2ccnc(Nc3ccc4c(c3)CS(=O)(=O)C4)n2)cc1O.Cl", "note": "[GW579362]", "%Inh": 73},
      {"smiles": "CN(c1ccccc1CNc1nc(Nc2ccc3c(c2)CC(=O)N3)ncc1C(F)(F)F)S(C)(=O)=O", "%Inh": 34}
    ]}
  ]
}
